Screens deposited in PubChem BioAssay by Broad Institute.
The sample as a whole holds a higher share of hits than the screen did.
CD40 NFkB inh: CD40 pathway inhibition in BL2 cells | BL2 NF-kB luciferase reporter, CD40L-induced, 4 h | inhibition, % at 10 µM | hit rate 0.94% among 83,000;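 active means mean inhibition of at least 50% with a set share of replicates also reaching that level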
Each line names hits and unclear results; the compound was inactive in the other large screens; [ ] = remark or other dose.

COCC#Cc1ccc([C@@H]2[C@H](CO)N3C(=O)CN(C(=O)C4CCCCC4)C[C@@H]23)cc1	none
C[C@H]1CN([C@@H](C)CO)C(=O)c2ccccc2-c2ccccc2CO[C@@H]1CN(C)C(=O)Nc1ccc2c(c1)OCO2	none
CC(=O)N1C[C@@H]2C(c3ccc(Br)cc3)[C@H](C1)N2Cc1ccc(F)cc1 (stereo partly specified)	none
COc1ccc(S(=O)(=O)N(C)C[C@@H]2Oc3ccc(NC(=O)Nc4ccc(C(F)(F)F)cc4)cc3C(=O)N([C@H](C)CO)C[C@@H]2C)cc1	none
O=C(Nc1cccc(F)c1)N1CCCCN2[C@@H](CO)[C@H](c3ccc(C#Cc4cccnc4)cc3)[C@@H]2C1	none
CNC(=O)C[C@H]1CC[C@H]2[C@@H](COC[C@H](O)CN2Cc2ccccc2F)O1	none
CCC(=O)N1C[C@@H](O)COC[C@@H]2O[C@H](CC(=O)NC)CC[C@H]21	none
CCc1cc2c(COC(=O)c3cc(S(=O)(=O)N4CCOCC4)ccc3F)cc(=O)oc2cc1O	CD40 NFkB inh 50.9
COC(=O)C1=C(C(=O)OC)C(C(=O)OC)C(C(=O)OC)C(C(=O)OC)(C(=O)OC)C(C(=O)OC)=C1C(=O)OC (stereo unspecified)	CD40 NFkB inh 74.9
COc1ccc(OC(=O)N(C)C[C@H]2OCc3ccccc3-c3ccccc3C(=O)N([C@@H](C)CO)C[C@@H]2C)cc1	none
CO[C@H]1CN(C)C(=O)c2ccc(NS(=O)(=O)c3c(C)noc3C)cc2OC[C@@H](C)NC[C@@H]1C	none
O=C(Nc1ccccn1)c1ccc2c(c1)OCCO2	none
CC(C)=NNc1ncnc2nc[nH]c12	none
CCC(=O)Nc1ccc2c(c1)OC[C@@H](C)N(Cc1ccccc1)C[C@@H](C)[C@H](OC)CN(C)C2=O	none
N#C[C@H]1[C@H](c2ccc(C#Cc3ccccc3F)cc2)[C@@H](CO)N1C(=O)C1CCCC1	CD40 NFkB inh 56.1
Fc1ccc(-c2nnc(Cc3nnc(-c4ccc(F)cc4)o3)o2)cc1	none
CCNC(=O)COC(=O)c1ccc(-c2nc3ccccc3s2)s1	none
c1csc(C2=NNC(=NC3CCCCC3)SC2)c1	none
CCC(=O)N1[C@H](CO)[C@@H](c2ccccc2)C12CN(C(=O)CN1CCOCC1)C2	none
Oc1ccc(/C(Cc2ccc3ccccc3n2)=N\Nc2ccccc2)c(O)c1	none
CCCn1c(C)cc(C(=O)CN2C(=O)c3ccccc3S2(=O)=O)c1C	CD40 NFkB inh 53
O=C(C[C@H]1C[C@@H]2c3cc(NC(=O)NC4CCCC4)ccc3O[C@@H]2[C@H](CO)O1)NCc1ccccn1	none
CCCNC(=O)N1[C@H](CO)[C@H](c2ccc(/C=C/c3ccccc3)cc2)[C@@H]1C#N	CD40 NFkB inh 66[25 µM]
CN1CCN(Cc2nc3c(c(=O)n(C)c(=O)n3C)n2CCCc2ccccc2)CC1	none
C[C@H](CO)N1C[C@H](C)[C@@H](CN(C)C(=O)OCc2ccccc2)OCc2cnnn2CCCC1=O	none
CSc1ccc2c(c1)N(CCC1CCCCN1C)c1ccccc1S2 (stereo unspecified)	CD40 NFkB inh 74
O=c1onc(-c2ccccc2)c2ccccc12	none
N#C/C(=C\c1ccc(O)c(O)c1)C(=O)NC1CCC(CC2CCC(NC(=O)/C(C#N)=C/c3ccc(O)c(O)c3)CC2)CC1 (stereo unspecified)	none
COC(=O)C(CCCN=C(N)N)NC(=O)CCCc1c(-c2ccccc2)[nH]c2c(F)cc(F)cc12 (stereo unspecified)	none
O=S1(=O)N=C(SCCO)c2ccccc21	none
CCSc1ccc(-c2cc(NC=O)c3ncc(-c4cccc(C(=O)N(C)C)c4)n3c2)cc1	CD40 NFkB inh 51.3
CCCNC(=O)N1[C@H](C#N)[C@H](c2ccc(C3=CCCCC3)cc2)[C@@H]1CO	CD40 NFkB inh 61.0[25 µM]
CCCNC(=O)[C@@H]1[C@@H](CO)[C@@H]2Cn3c(ccc(-c4cccc(C(=O)N(C)C)c4)c3=O)[C@H]1N2	none
CC=Cc1ccc2n(c1=O)C[C@@H]1[C@@H](CO)[C@H](C(=O)NC3CCCC3)N(Cc3ccccc3)[C@H]21 (mixture of isomers)	none
O=C(Nc1ccccc1)N1CC(=O)N2[C@H](C1)[C@H](c1ccc(C#CC3CCCC3)cc1)[C@@H]2CO	none
COc1ccc(C(=O)Nc2ccc3c(c2)OCCO3)c(OC)c1	none
CCCNC(=O)[C@H]1[C@H](CO)[C@H]2Cn3c(ccc(C4=CCCC4)c3=O)[C@H]2N1Cc1ccccc1	none
CN1C(=O)/C(=N\OC(=O)c2cccc3ccccc23)c2ccccc21	CD40 NFkB inh 99
c1ccc(CCc2ccccc2-c2nc(-c3ccccn3)no2)cc1	none
N#C[C@@H]1[C@@H](c2ccccc2C2=CCCCC2)[C@H](CO)N1S(=O)(=O)c1ccccc1	none
O=C(NCc1ccc(F)cc1)[C@H]1N[C@H]2c3ccc(-c4ccccc4)c(=O)n3C[C@H]2[C@@H]1CO	none
O=C(/C=C/c1ccc2c(c1)OCO2)c1ccccn1	none
COc1ccc(/C=N/Nc2ncccc2[N+](=O)[O-])c(OC)c1	CD40 NFkB inh 67.7
Cc1noc(C)c1NC(=O)N(C)C[C@@H]1OCCCC[C@H](C)Oc2ccc(NC(=O)Nc3ccc(C(F)(F)F)cc3)cc2C(=O)N([C@H](C)CO)C[C@@H]1C	none
N#C[C@H]1[C@H](c2ccc(C#Cc3cccc(F)c3)cc2)[C@@H](CO)N1C(=O)C1CC1	none
CN1CCc2c(C#N)c(N3CCCCC3)nc(NCc3ccccc3)c2C1	CD40 NFkB inh 35
CCc1cnc(N2[C@H](CO)[C@@H](c3ccccc3-c3ccccc3C)[C@@H]2C#N)s1	none
COCC#Cc1ccc([C@@H]2[C@H](CO)N3C(=O)CN(C(=O)C4CCCC4)C[C@@H]23)cc1	none
